Values joined by “and” are separate entries in the source; they are usually repeats but may differ in a detail not shown here. Equal entries are not always repeated. Inconclusive results are not listed. Unmarked numbers belong to inactive results. Active and inactive are the calls of the source. Calls follow the shape of the dose curve; as a rule, active = well fitted inhibition curve with a large enough effect; inconclusive = small, poorly fitted or top-dose-only effect; inactive = no such curve, though single readings can be large or run the other way.
Biological target: Cruzipain (Trypanosoma cruzi) (UniProt P25779)
Assay: Confirmation qHTS Assay for Inhibitors of Cruzain; also: nearly all actives have a fitted effect of over 40% in size;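 as to activity change, negative = inhibition: plate controls were uninhibited enzyme control for no effect and buffer wells lacking enzyme for full effect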
Details: purified cruzain, Z-FR-AMC fluorescence, 0.01% Triton
Procedure: Cruzain is a cysteine protease from the tropical parasite Trypanosoma cruzi. This assay protocol is a follow-up and confirmation of related AID 1478 (qHTS Assay for Promiscuous and Specific Inhibitors of Cruzain -- with detergent). Cruzain was assayed by the use of fluorogenic coumarin-based substrate Z-FR-AMC: proteolytic cleavage releases AMC, whose fluorescence is measured at 360 nm excitation and 450 nm emission. Purified cruzain was supplied by the labs of Prof. James McKerrow and Brian Shoichet, UC San Francisco. This assay had 0.01% Triton X-100 concentration. See following references for additional details: Jadhav A, et al. J Med Chem. 2010 Jan 14;53(1):37-51. Mott BT, et al. J Med Chem. 2010 Jan 14;53(1):52-60. Assay Provider: Shoichet, Brian; University of California, San Fancisco Screening Center PI: Austin, C.P. Screening Center: NIH Chemical Genomics Center [NCGC]
Buffer: 100 mM Sodium Acetate, pH 5.5, 5 mM DTT, Triton X-100 concentration: 0.01%. Reagents/Controls: Buffer in columns 3 and 4 as negative control (no enzyme). Substrate solution: 2 uM final concentration of Z-FR-AMC (catalog number I-1160, Bachem) dispensed throughout the plate. Enzyme: 1.5 nM Cruzain final concentration in columns 1, 2, 5-48. Column 1 is neutral (100% activity). Column 2 contained titration of covalent inhibitor K11777, starting concentration 1 mM, then 1:2 dilution in duplicate). Assay Steps: Three uL of enzyme or buffer were dispensed to 1536-well Greiner black solid bottom plates. Compounds and controls (23 nL) were transferred via Kalypsys PinTool. The plates were incubated for 15 min at room temperature, and then 1 uL of substrate solution was added to start the reaction. The plates were immediately transferred to and read 4 times every 30 seconds for 2 min on ViewLux High-throughput CCD imager (Perkin-Elmer) using 360 nm excitation and 450 nm emission fluorescence protocol. The fluorescence intensity difference between the third and the first time points (time lapse of 60 seconds) was used to compute reaction progress.
Potency is read from the fitted curve at half-maximal effect.

Cruzipain (Trypanosoma cruzi), sequence (P25779 123-467 limits assumed): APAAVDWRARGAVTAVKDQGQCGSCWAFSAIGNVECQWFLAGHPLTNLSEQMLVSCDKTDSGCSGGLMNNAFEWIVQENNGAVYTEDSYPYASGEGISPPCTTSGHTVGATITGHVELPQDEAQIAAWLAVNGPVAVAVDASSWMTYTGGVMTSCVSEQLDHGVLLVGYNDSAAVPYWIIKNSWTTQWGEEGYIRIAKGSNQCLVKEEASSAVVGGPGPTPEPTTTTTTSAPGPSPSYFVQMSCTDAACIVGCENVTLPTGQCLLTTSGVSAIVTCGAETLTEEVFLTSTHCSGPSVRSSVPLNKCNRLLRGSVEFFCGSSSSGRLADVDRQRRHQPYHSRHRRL

Row | SMILES | Potency | activity change, negative = inhibition
1 | O=C(CNC(=O)c1cccc2ccccc12)OC(C(=O)Nc1cc(C(F)(F)F)ccc1Cl)c1ccccc1 (stereo not given) | 12.6 µM (active) | 
2 | CCCn1c2ccc(F)cc2c2nnc(SCCN3CCCCC3)nc21 | 12.6 µM (active) | 
3 | Cc1ccc(C)c(OCCn2c(CCNC(=O)C3CCCCC3)nc3ccccc32)c1 | 0.0708 µM (active) | 
4 | Cc1ccccc1OCC(=O)NCC(=O)OCC(=O)c1ccc(F)cc1 |  | -14.6%
5 | CCOc1nc(C#N)nc(N2CCOCC2)n1 | 5.01 µM (active) | 
6 | CCOC(=O)[C@H](CCc1ccccc1)N[C@@H](C)C(=O)N1[C@H](C(=O)O)C[C@H]2CCCC[C@@H]21 |  | 0.349%
7 | O=C(NCCCc1nc2ccccc2n1CCCCOc1ccccc1)C1CCCCC1 |  | -23.8%
8 | COc1ccccc1CCNC(=O)CNC(=O)c1ccc2ccccc2c1 |  | -7.19%
9 | O=C(Cc1nnc(-c2cc3ccccc3[nH]2)s1)Nc1cc(C(F)(F)F)ccc1Cl |  | -8.66% and 1.72%
10 | Cn1c(C(=O)NCCN2CCCCCC2)cc2c(=O)n(C)c3ccccc3c21 | 25.1 µM (active) | 
11 | O=C(COC(=O)CCSc1ccccc1Cl)Nc1ccc(F)cc1F | 14.1 µM (active) | 
12 | Cc1cc(OCC(=O)Nc2ccc(N3CCCC3)cc2)cc(C)c1Cl |  | -30.4%
13 | CC(=O)Nc1ccc(/C=C/C(=O)c2ccc(-n3nncc3-c3ccccc3)cc2)cc1 |  | 31.4%
14 | O=C(NCCc1nc2ccccc2n1CCCOc1ccccc1)C1CCCCC1 | 2.24 µM (active) | 
15 | O=C(CNC(=O)c1ccc2cc[nH]c2c1)OC(C(=O)Nc1cc(C(F)(F)F)ccc1Cl)c1ccccc1 (stereo not given) | 12.6 µM (active) | 
16 | Cc1ccc2[nH]c(=O)c(CN(CCCO)Cc3nnnn3Cc3ccco3)cc2c1 |  | -4.63%
17 | O=C(Cn1c(=O)oc2cc(S(=O)(=O)N3CCCCCC3)ccc21)NC1CCCCCCC1 |  | -3.87%
18 | CCN(CC)c1nc(C#N)nc(OC)n1 | 7.08 µM (active) | 
19 | Cc1ccc2[nH]c(=O)c(CN(Cc3ccco3)Cc3nnnn3Cc3ccco3)cc2c1 |  | -6.56%
20 | CCCCC(OC(=O)CNC(=O)c1ccccc1)C(=O)Nc1cc(C(F)(F)F)ccc1Cl (stereo not given) | 8.91 µM (active) | 

Row | SMILES | Potency | activity change, negative = inhibition
21 | COc1ccc(-c2nn3c(-c4cc(C)[nH]n4)nnc3s2)cc1 |  | -13.7%
22 | OCCN(CCO)c1ccc(C(c2ccccc2Cl)c2ccc(N(CCO)CCO)cc2Cl)c(Cl)c1 |  | -15.5%
23 | COc1ccc(C(=O)C(C)OC(=O)CNC(=O)C2CCCCC2)cc1 (stereo not given) | 1.41 µM (active) | 
24 | CC(C)(C)OC(=O)CC(=O)NNC(=O)c1cc2ccccc2[nH]1 |  | -2.89%
25 | O=[N+]([O-])c1ccccc1S(=O)(=O)NCC1CCC(CNCC2CCc3ccccc3C2)CC1 (stereo not given) |  | -5.24%
26 | COc1ccc(OC)c(NC(=O)C(OC(=O)CNC(=O)c2ccccc2)c2ccccc2)c1 (stereo not given) | 11.2 µM (active) | 
27 | O=C(COC(=O)CNC(=O)c1ccccc1)Nc1ccccc1Cl | 11.2 µM (active) | 
28 | O=C(c1ccco1)N1CCN(c2ncnc3c2[nH]c2ccc(Cl)cc23)CC1 |  | -37.6%
29 | CCN(c1ccccc1)c1nc(N)nc(C#N)n1 | 14.1 µM (active) | 
30 | N=c1c(C(=O)NCc2ccc(F)cc2)cc2c(=O)n3ccccc3nc2n1CC1CCCO1 (stereo not given) |  | -76.7%
31 | O=C(Cn1cc(CNCc2ccccc2)nn1)Nc1cc(C(F)(F)F)ccc1Cl |  | 3.4%
33 | CN(CCNC(=O)c1cc2c(=O)n(C)c3ccccc3c2n1C)Cc1ccccc1 |  | -49.8%
34 | Cc1ccc(Nc2nc(C#N)nc(NC3CCCC3)n2)cc1 | 0.447 µM (active) | 
35 | CCNc1nc(C#N)nc(N2CCCCC2)n1 | 5.01 µM (active) | 
36 | Cc1ccc(C(=O)NCCn2c(N)c(C#N)c3nc4ccccc4nc32)cc1 |  | -28.5%
37 | O=C(Cc1ccccc1)NCC(=O)OCC(=O)c1ccc2ccccc2c1 |  | -9.73%
38 | O=C(NCc1nnc(-c2cc3ccccc3[nH]2)s1)c1ccccc1 |  | 1%
39 | CC(C)(C)c1ccccc1Nc1nc(C#N)nc(NC2CCCC2)n1 | 2 µM (active) | 
40 | O=C(CNC(=O)C1CCCCC1)OC(C(=O)Nc1cc(C(F)(F)F)ccc1Cl)c1ccccc1 (stereo not given) | 5.01 µM (active) | 
